Bioassay records deposited in PubChem by National Center for Advancing Translational Sciences (NCATS).
In the library only some 7.3% were active in any assay of this set; here they are far more common.
SMN2 splice enh = enhancers of SMN2 splice variant expression; AID 1458; 210,000 tested, 2.8% active; Potency, µM (highest dose often 46.1 µM), without a hit: top-dose activity change, positive = activation, actives largely listed as activators; HEK293 SMN2-luciferase splicing reporter, luminescence, 30-36 h; also: % of control where 0% means no effect; nearly all actives have a fitted effect of over 55% in size
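HEK293 cells carry an SMN2 minigene-luciferase reporter in which exon 7 inclusion puts luciferase in frame. Cells were seeded at 2000 cells/well, attached for 10-12 hours, then exposed to compounds for 30-36 hours at 37C before ONE-Glo luminescence.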
Rab9 prom act = Rab9 promoter activation; Huh7 Rab9 promoter-luciferase reporter, luminescence, 24 h; 320,000 tested, 2.8% active; Potency, µM (titrated, usually from 9.22 µM), without a hit: top-dose activation, negative = inhibition, actives largely listed as activators; also: % of control where 0% means no effect; nearly all actives have a fitted effect of over 60% in size
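Stable Rab9-luc Huh7, 1500 cells/well, 2 h settle; cmpd in DMSO, 24 h, 37 °C/5% CO2; luciferase reagent 10 min RT; luminescence.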
FLuc counter = inhibits or activates purified firefly luciferase, miR-21 counter-screen. P08659. 360,000 tested, 6.9% active. purified FLuc, Km substrates, luminescence inhibition. Potency, µM (doses to about 57.5 µM), inactives show at the top dose activity change, negative = inhibition, hits mostly inhibitors;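 also: plate controls were vehicle for no effect and reference inhibitor for full effect; nearly all actives have a fitted effect of over 55% in size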
Target sequence (P08659 whole entry, looked up): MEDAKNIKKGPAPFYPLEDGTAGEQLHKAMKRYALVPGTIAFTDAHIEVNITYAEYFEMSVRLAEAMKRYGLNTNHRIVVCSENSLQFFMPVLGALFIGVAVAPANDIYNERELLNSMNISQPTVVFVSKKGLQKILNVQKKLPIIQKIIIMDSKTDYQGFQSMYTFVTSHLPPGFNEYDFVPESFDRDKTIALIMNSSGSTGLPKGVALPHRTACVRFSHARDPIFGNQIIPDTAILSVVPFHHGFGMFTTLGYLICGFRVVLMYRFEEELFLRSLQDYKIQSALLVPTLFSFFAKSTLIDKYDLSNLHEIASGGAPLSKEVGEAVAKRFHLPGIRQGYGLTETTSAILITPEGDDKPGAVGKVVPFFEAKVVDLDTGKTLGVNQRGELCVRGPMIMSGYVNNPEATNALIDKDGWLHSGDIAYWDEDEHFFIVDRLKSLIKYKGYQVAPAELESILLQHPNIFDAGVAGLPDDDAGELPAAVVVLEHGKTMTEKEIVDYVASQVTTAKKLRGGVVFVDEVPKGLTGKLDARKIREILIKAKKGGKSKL
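Purified P. pyralis luciferase (10nM final) with 10uM D-luciferin and 10uM ATP (Km levels) in 50mM Tris acetate pH 7.5, 10mM Mg acetate, 0.01% Tween-20, 0.05% BSA; qHTS 6-point titration, ~60 µM downward; luminescence read.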
NPC1 prom act = activators of NPC1 promoter. Potency, µM (highest dose often 9.22 µM), inactives show at the top dose activation, usual class: activators. 320,000 tested, 2.4% active. Huh7 NPC1 promoter luciferase reporter, 24 h. AID 485313; also: % of control where 0% means no effect; nearly all actives have a fitted effect of over 60% in size
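Luminescence read-out of NPC1 promoter-driven luciferase in stably transfected Huh7 cells; compounds delivered in DMSO and left 24 h at 37C, 5% CO2, qHTS titration format.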
KinaseGlo FLuc = blocks Kinase-Glo luciferase, a counter-screen artifact; Q27757; Kinase-Glo luciferase, ATP luminescence, 8 min; Potency, µM (highest dose often 38.3 µM), for inactives: at the top dose activity change, negative = inhibition, most hits filed as inhibitors; 200,000 tested, 0.28% active; also: % is scaled to controls: 0 for no effect and ±100 for the full control effect; nearly all actives have a fitted effect of over 60% in size
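Kinase-Glo luciferase light output from ATP and luciferin was measured with 10 uM ATP, within the enzyme's linear range. Buffer: 50 mM imidazole pH 7.2, 50 mM KCl, 7 mM MgCl2, 0.01% Tween 20, 0.05% BSA; luminescence read after 8 min at ambient temperature.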
Active calls of the source: *; u = inconclusive; x = no result given; [ ] = remark or other dose. Calls follow the shape of the dose curve; as a rule, active = well fitted curve in the direction sought with a large enough effect; inconclusive = small, poorly fitted or top-dose-only effect, or another doubt; inactive = no such curve, though single readings can be large; an effect the other way counts as inactive or inconclusive. Potency is read from the fitted curve at half-maximal effect.

SMILES	SMN2 splice enh	Rab9 prom act	FLuc counter	NPC1 prom act	KinaseGlo FLuc
O=C(/C=C/Nc1ccc(Oc2ccccc2Cl)cc1)c1ccco1	16µM*	2.2µM*	3.4µM*	3.5µM*	-4%
COc1ccc(OCc2n(CC(=O)OC3CC(C)CCC3C(C)C)c3ccccc3[n+]2C)cc1 (centres undefined)	x	-9%	-1%	-4%	x
COc1ccc(NC(=O)C(Cc2ccccc2)NS(=O)(=O)c2ccc3c(c2)CCC(=O)N3)c(OC)c1 (centres undefined)	-6%	x	-3%	x	x
Cc1cc(NC(=O)c2cc(Cl)ccc2Cl)no1	-22%	-1%	-2%	2%	12%
COc1ccc2c(c1)O/C(=C\c1ccccc1C)C2=O	x	u	13µM*	29%	x
Cc1ccc(/C=C(\C#N)c2nc3ccccc3[nH]2)s1	u	0.35µM*	4.8µM*	0.79µM*	-6%
O=C(/C=C/c1ccc(Cl)cc1)NC(=S)Nc1ccc(C(=O)O)cc1	x	-3%	-19%	-4%	x
COc1ccccc1NC(=O)c1ccc(CSc2ncccn2)cc1	x	-1%	17µM*	-1%	-10%
O=C(Nc1cccc(Cl)c1)Nc1ccc(Cl)cn1	8%	26%	-11%	22%	-3%
COc1ccc(NC(=O)c2cccc(-c3ccc(O)cc3)c2)cn1	x	7%	u	8%	x
COc1cccc(C(=O)OCC(=O)c2c[nH]c3ccccc23)c1OC	x	u	9.5µM*	19%	x
CC(C)CN1C(=O)c2ccc(C(=O)Nc3nccs3)cc2C1=O	6%	u	6.7µM*	u	0%
CCCCn1cnc2cc(NCc3ccc(OCC)cc3)ccc21	2%	x	u	x	x
Cc1ccc(C)c(N2CCN(c3cnn(-c4nc5ccccc5s4)c(=O)c3Cl)CC2)c1	u	1.6µM*	6.7µM*	2.2µM*	-11%
COc1ccc(C(C(C(=O)c2ccco2)N2CCOCC2)N2CCOCC2)cc1 (centres undefined)	-2%	-7%	13µM*	0%	-3%
COC(=O)CSc1nnc(NC(=O)/C=C\c2ccc3c(c2)OCO3)s1	16%	-8%	-20%	-3%	-1%
C/C(=N/OC(=O)C1CC1c1ccccc1)c1ccccc1 (centres undefined)	-35%	0%	19µM*	-1%	-2%
CCCCOc1ccc(C2=CSC3=NCCN23)cc1[N+](=O)[O-]	x	-3%	-1%	-1%	x
NC(=O)COc1ccc2oc(-c3ccccc3)cc(=O)c2c1	-18%	u	12µM*	u	-1%
CCCCc1ccc(NC(=S)N2CCCC(C)C2)cc1 (centres undefined)	14%	16%	13µM*	8%	2%
Cc1cc(NC(=O)c2ccc(F)cc2F)n(-c2nc3ccccc3[nH]2)n1	-29%	0%	2%	-1%	-1%
O=C(NCc1ccc2c(c1)OCO2)c1ccc2c(c1)N(Cc1ccccc1F)C(=O)c1ccccc1S2=O (centres undefined)	16%	x	3%	x	x
O=c1cc(-c2ccc(O)cc2)oc2ccc(O)cc12	u	3.5µM*	12µM*	u	-14%
O=C1NN(c2cccc(Br)c2)C(=O)/C1=C/c1cccs1	x	5%	9.5µM*	-1%	x
O=C(Nc1ncccc1Cl)c1ccc2c(c1)OCCO2	10µM*	2.5µM*	13µM*	3.2µM*	u
SMILES	SMN2 splice enh	Rab9 prom act	FLuc counter	NPC1 prom act	KinaseGlo FLuc
Cc1ccc(-c2ccc(SCC(=O)NCC3CCCO3)nn2)cc1 (centres undefined)	-1%	18%	17µM*	11%	-3%
O=C(Cc1ccc(F)cc1)N1CCC(c2nc3c(nnn3Cc3ccc(Cl)cc3)c(=O)[nH]2)CC1	5%	x	-15%	x	x
CCOC(=O)c1[nH]c(C)c(C(=O)OC)c1C	x	-1%	u	10%	x
CCc1ccc(N2C(=O)c3sc4nnc(-c5ccccc5)c(=O)n4c3C2=O)cc1	8%	-13%	19µM*	-3%	-3%
CCc1ccccc1Nc1nc2ccccc2n2cnnc12	22%	x	2%	x	x
O=C(Cc1csc(NC(=O)Nc2ccc(Cl)cc2)n1)NC1CCCC1	x	-3%	4.8µM*	17%	x
Nc1nc2ccccc2n1C(=O)CCc1ccccc1	10µM*	u	u	u	-2%
Nc1nn(-c2ccccc2)c(N)c1N=Nc1ccccc1	8.9µM*	u	3µM*	u	1%
COc1ccc(CCNC(=O)CCc2c(C)nc3cc(-c4ccccc4OC)nn3c2C)c(OC)c1	-2%	x	-15%	x	x
Cc1ccc2nc(Cl)c(/C=N/Nc3ccc(C(=O)O)cc3)cc2c1	x	0.45µM*	0.067µM*	0.32µM*	x
O=C(Cc1ccc(Cl)cc1)Nc1nnc2n1CCS2	x	x	-1%	x	x
CC(C)N(C)C1CCN(C(=O)Nc2ccc(Cl)cc2)CC1	17%	2%	0%	11%	-5%
CC(=O)Nc1ccc(C)c([N+](=O)[O-])c1	x	-7%	-2%	-6%	-1%
CCC(=O)OCn1nnc2ccccc2c1=O	-43%	-4%	1%	5%	-3%
CC(=O)NCc1ccc(-c2nc3ccccc3s2)cc1	14µM*	0.63µM*	3µM*	2.2µM*	-10%
Cc1cc(C)n2cc(CSc3nc4ccccc4s3)nc2n1	11µM*	3.5µM*	21µM*	u	3%
COCCCNC(=O)CSc1nc(-c2ccc(OC)cc2)[nH]c1-c1ccc(OC)cc1	13%	x	-5%	x	x
O=C(NCCc1ccccc1)c1ccc2c(c1)OCO2	x	u	0.54µM*	u	x
O=C(Nc1ccccc1)Nc1cccc(-c2cn3cccnc3n2)c1	-1%	u	9.5µM*	10%	-3%
COc1cc2c(cc1OC)C1O[C@](CCCCN3C(=O)c4ccccc4C3=O)(C2)OC2=C1C(=O)c1ccccc1C2=O	x	6%[1.84 µM]	-3%[11.5 µM]	7%[1.84 µM]	x
CCC(C(=O)NCCc1ccc(OC)c(OC)c1)n1nc(C)c2sc3ccccc3c2c1=O (centres undefined)	x	x	19µM*	x	x
Cc1ccc(S(=O)(=O)N2CCOCC2)cc1NC(=O)COC(=O)CCOc1ccc(C(C)(C)C)cc1	x	-9%	3.8µM*	0%	x
CCOc1ccccc1NC(=O)CCc1c(C)nn(-c2ccc(N3CCOCC3)nn2)c1C	x	x	-13%	x	x
O=C(Cc1ccccc1)NC(=S)Nc1ccc2oc(-c3ccccc3)nc2c1	11µM*	u	u	u	0%
O=C(Nc1ccccc1)c1cnc2n(c1=O)CCS2	u	u	u	25%	-3%
Cc1c(C(=O)Nc2ccc3c(c2)OCCO3)oc2ccc(Br)cc12	x	u	5.4µM*	19%	x
